Measured values reported in PubChem BioAssay (NCI).
The panel holds about 79,000 compounds, 15% with a hit somewhere; the sample as a whole holds those more often. Active and inactive are the calls of the source. Cut-off read from the data, not from the text of the source: active = growth inhibition above about 70%; inactive = the rest.

Legend:
[1] = NCI Yeast Anticancer Drug Screen. Data for the rad50 strain (AID 155);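 note: 0% = growth of vehicle-only cultures of the same strain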; details: S. cerevisiae rad50 strain growth inhibition, hits give high values
How it was run: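 Genetically altered yeast (DNA repair pathway); compound treatment; growth inhibition vs vehicle ctrl.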

[2] = NCI Yeast Anticancer Drug Screen. Data for the mec2-1 strain (AID 157); details: S. cerevisiae mec2-1 strain, hits give high values
How it was run: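 Mutant yeast (mec2-1) grown with compound; growth inhibition relative to vehicle control reported.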

[3] = NCI Yeast Anticancer Drug Screen. Data for the sgs1 mgt1 strain (AID 161);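 note: 0% = growth of cultures given vehicle only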; details: S. cerevisiae sgs1 mgt1 strain, hits give high values
How it was run: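 Growth of a repair-deficient yeast mutant was monitored after compound treatment and expressed as inhibition relative to vehicle-treated cultures.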

[4] = NCI Yeast Anticancer Drug Screen. Data for the cln2 rad14 strain (AID 165);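 note: 0% = growth equal to vehicle treated cultures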; details: S. cerevisiae cln2 rad14 strain, hits give high values
How it was run: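 Readout is yeast growth inhibition versus vehicle-treated controls, using a strain with cln2 and rad14 alterations exposed to compound.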

[5] = NCI Yeast Anticancer Drug Screen. Data for the bub3 strain (AID 167); details: S. cerevisiae bub3 mutant strain, hits give high values
How it was run: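 Yeast carrying a defined mutation is treated with each compound, and growth is compared with that of vehicle-exposed cells to give inhibition.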

[6] = NCI Yeast Anticancer Drug Screen. Data for the mlh1 rad18 strain (AID 175); details: S. cerevisiae mlh1 rad18 strain growth inhibition, hits give high values
How it was run: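 Genetically defined yeast (DNA repair-deficient) exposed to compounds; growth inhibition determined relative to vehicle.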

[7] = at 5.0 µM (retest, dose inferred, filed as 0.5)
[8] = at 50.0 µM (retest, dose inferred, filed as 5.0)

Measured: growth inhibition

CCCCCCCCN(CCCCCCCC)CC(O)c1cc(-c2ccc(Cl)cc2)nc2c(Cl)cccc12 (configuration not stated)
inactive: [1]; [7] 1% | [1]; [8] 5% | [1]; at 50.0 µM 19.1% | [2]; [7] -1% | [2]; [8] 1% | [2]; at 50.0 µM 25.2% | [3]; [7] -3% | [3]; [8] 20% | [3]; at 50.0 µM 35.6% | [4]; [7] -4% | [4]; [8] -13% | [4]; at 50.0 µM 45.4% | [5]; [7] 2% | [5]; [8] 12% | [5]; at 50.0 µM 6.6% | [6]; [7] 3% | [6]; [8] 4% | [6]; at 50.0 µM 33.5%

O=Cc1cc2c(s1)C(=O)c1sccc1C2=O
inactive: [4]; [7] 52%
active: [1]; [7] 93% | [1]; [8] 99% | [1]; at 50.0 µM 88.8% | [2]; [7] 96% | [2]; [8] 99% | [2]; at 50.0 µM 91.8% | [3]; [7] 84% | [3]; [8] 99% | [3]; at 50.0 µM 89% | [4]; [8] 97% | [4]; at 50.0 µM 91.7% | [5]; [7] 94% | [5]; [8] 99% | [5]; at 50.0 µM 90% | [6]; [7] 92% | [6]; [8] 99% | [6]; at 50.0 µM 90.3%

O=C(Nc1ccc(Cl)cc1Cl)C1C(=O)OC2(CCCCC2)OC1=O
active: [1]; [8] 96% | [1]; at 50.0 µM 84.5% | [2]; [8] 98% | [2]; at 50.0 µM 89.8% | [3]; [8] 97% | [4]; [8] 98% | [5]; [8] 98% | [6]; [8] 97% | [6]; at 50.0 µM 87.2%
inactive: [1]; [7] 24% | [2]; [7] 38% | [3]; [7] 30% | [3]; at 50.0 µM 55.6% | [4]; [7] 37% | [4]; at 50.0 µM 62.8% | [5]; [7] 45% | [5]; at 50.0 µM 62.3% | [6]; [7] 37%

COc1ccc2c(c1)sc(/C=C/c1ccc(O)c3ncccc13)[n+]2C
inactive: [1]; [7] 12% | [2]; [7] 49% | [3]; [7] -53% | [4]; [7] 3% | [5]; [7] 19% | [6]; [7] 62%
active: [1]; [8] 88% | [1]; at 50.0 µM 92.3% | [2]; [8] 92% | [2]; at 50.0 µM 93.6% | [3]; [8] 94% | [3]; at 50.0 µM 92% | [4]; [8] 86% | [4]; at 50.0 µM 90.3% | [5]; [8] 86% | [5]; at 50.0 µM 89.9% | [6]; [8] 92% | [6]; at 50.0 µM 92.4%

Cc1cc2nc3ccc(N)cc3oc-2cc1=[N+](C)C
active: [1]; [8] 95% | [1]; at 50.0 µM 95.6% | [2]; [8] 96% | [2]; at 50.0 µM 92.8% | [3]; [8] 91% | [3]; at 50.0 µM 74% | [4]; [8] 93% | [4]; at 50.0 µM 81.5% | [5]; [8] 94% | [5]; at 50.0 µM 78.2% | [6]; [8] 92%
inactive: [1]; [7] 6% | [2]; [7] 14% | [3]; [7] -9% | [4]; [7] -12% | [5]; [7] -8% | [6]; [7] 7% | [6]; at 50.0 µM 3.8%

O=C1c2cc([N+](=O)[O-])cc3cc([N+](=O)[O-])cc(c23)C(=O)N1CCNCCN1C(=O)c2cc([N+](=O)[O-])cc3cc([N+](=O)[O-])cc(c23)C1=O
active: [1]; [7] 86% | [1]; [8] 92% | [1]; at 50.0 µM 81.2% | [2]; [8] 89% | [2]; at 50.0 µM 89.2% | [3]; [8] 94% | [4]; [8] 90% | [4]; at 50.0 µM 70.3% | [5]; [8] 92% | [5]; at 50.0 µM 92.3% | [6]; [8] 92% | [6]; at 50.0 µM 76.3%
inactive: [2]; [7] 42% | [3]; [7] 64% | [3]; at 50.0 µM 42.4% | [4]; [7] 62% | [5]; [7] 61% | [6]; [7] 56%

Cc1ccc(S(=O)(=O)Nc2ccccc2C=O)cc1
active: [1]; at 50.0 µM 99% | [2]; at 50.0 µM 99.3% | [3]; at 50.0 µM 99% | [4]; at 50.0 µM 99% | [5]; at 50.0 µM 98.8% | [6]; [8] 84% | [6]; at 50.0 µM 99.1%
inactive: [1]; [7] 17% | [1]; [8] 54% | [2]; [7] 19% | [2]; [8] 69% | [3]; [7] 16% | [3]; [8] 63% | [4]; [7] 1% | [4]; [8] 50% | [5]; [7] 4% | [5]; [8] 49% | [6]; [7] 14%

O=c1oc(-c2cc([N+](=O)[O-])cc([N+](=O)[O-])c2Cl)nc2ccccc12
active: [1]; at 50.0 µM 75.3% | [3]; at 50.0 µM 83.7% | [5]; at 50.0 µM 82.5% | [6]; at 50.0 µM 86.8%
inactive: [1]; [7] 29% | [1]; [8] 50% | [2]; [7] 8% | [2]; [8] 22% | [2]; at 50.0 µM 63.5% | [3]; [7] 13% | [3]; [8] 47% | [4]; [7] 15% | [4]; [8] 44% | [4]; at 50.0 µM 61.5% | [5]; [7] 15% | [5]; [8] 58% | [6]; [7] 1% | [6]; [8] 57%

c1ccc2c(c1)-c1cccc3cncc-2c13
inactive: [1]; [7] 45% | [1]; [8] 62% | [2]; [7] 52% | [2]; [8] 53% | [3]; [7] 19% | [4]; [7] 69% | [5]; [7] 53% | [6]; [7] 33% | [6]; [8] 52%
active: [1]; at 50.0 µM 90.7% | [2]; at 50.0 µM 92.6% | [3]; [8] 98% | [3]; at 50.0 µM 92.6% | [4]; [8] 99% | [4]; at 50.0 µM 90.9% | [5]; [8] 99% | [5]; at 50.0 µM 91.2% | [6]; at 50.0 µM 91.2%
